Assay results taken from ChEMBL document CHEMBL3433997, “St. Jude Leishmania screening dataset” (2016).

Each compound was assayed against Solute carrier family 2, facilitated glucose transporter member 1 (Homo sapiens) (UniProt P11166) (assay: ST_JUDE_LEISH: Cytotoxicity at 2uM final concentration against transgenic Leishmania Mexicana promastigotes LmGLUT1 that are glucose transport deficient and complemented with the human glucose transporter GLUT1. Activity is measured by DNA content using SYBR green in vitro).
Type: functional

Chain of Solute carrier family 2, facilitated glucose transporter member 1 (Homo sapiens) (P11166 whole entry): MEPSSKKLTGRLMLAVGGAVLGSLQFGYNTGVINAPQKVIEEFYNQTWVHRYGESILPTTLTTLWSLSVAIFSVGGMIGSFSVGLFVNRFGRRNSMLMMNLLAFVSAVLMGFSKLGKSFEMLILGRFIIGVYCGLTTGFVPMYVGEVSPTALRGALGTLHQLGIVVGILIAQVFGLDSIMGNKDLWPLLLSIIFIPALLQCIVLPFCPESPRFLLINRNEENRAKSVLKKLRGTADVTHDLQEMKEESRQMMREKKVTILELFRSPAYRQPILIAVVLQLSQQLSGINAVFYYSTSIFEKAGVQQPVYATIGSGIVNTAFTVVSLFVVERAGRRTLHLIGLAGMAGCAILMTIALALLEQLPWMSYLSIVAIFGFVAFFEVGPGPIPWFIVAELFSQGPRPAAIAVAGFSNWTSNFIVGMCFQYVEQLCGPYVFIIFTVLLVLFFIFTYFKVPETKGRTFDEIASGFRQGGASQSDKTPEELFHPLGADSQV

SMILES | inhibition [%]
O=[N+]([O-])c1cccc(NC(=S)N2CCCN(Cc3ccc(C(F)(F)F)cc3)CC2)c1 | 2.92
CCCN(CCC)CCCOc1ccc(C(=O)c2c(-c3ccc(OCCCN(CCC)CCC)cc3)oc3ccc(Cl)cc23)cc1 | 70.8
CN1CCC(Oc2cc(NC(=O)Nc3ccc(-c4ccncc4)c(Cl)c3)ccc2Cl)CC1 | 16
O=C(Nc1cccc(-c2ccc(-c3nc4cc(C(F)(F)F)ccc4[nH]3)cc2)c1)c1c[nH]cn1 | 5.73
CN1CCN(c2ccnc3cc4c(cc23)N(Cc2ccccc2)CC4)CC1 | -1.34
COc1cc(NC(=O)N2CCOC(CCN3CCC4(CCc5ccccc54)CC3)(c3ccc(Cl)c(Cl)c3)C2)cc(OC)c1OC (stereo not given) | 18.1
NC1CCCN(Cc2cccc(-c3ccc(-c4nc5ccccc5[nH]4)s3)c2)C1 (stereo not given) | 0.99
CN(C)Cc1cccc(-c2cc3c(-c4cnn(C)c4)c(Cl)cnc3[nH]2)c1 | 95.7
Oc1ccc(CNCC2CCN(CC3CCCCC3)CC2)cc1 | 5.22
COc1cc(-c2nc3c4ccccc4c4ccccc4c3[nH]2)cc(OC)c1OC | 1.82
CN(C)CCC1CCCc2ccc(NC(=O)Nc3cccc(Cl)c3Cl)cc21 (stereo not given) | 1.81
O=C(Nc1ccc(N2CCCN(Cc3cccc(F)c3)CC2)cc1)c1ccc(F)cc1 | 4.73
Cc1cc(=O)[nH]c2cc(Nc3ccnc(Nc4cccc(C(N)=O)c4)n3)ccc12 | 3.02
COc1ccc2c(N/N=C/c3ccccc3[N+](=O)[O-])cc(C)nc2c1 | 3.18
CN1CCN(CCCN(Cc2cccc(-c3ccc(CNCCc4ccccc4)cc3)c2)C(=O)Nc2ccccc2)CC1 | 2.48
Cc1ccc(-c2nn3c(O)c4c(nc3c2C)CCCC4)cc1 | -0.48
CCCN1CCC2(CC1)NC(C(=O)NCCC(C)C)Cc1c2[nH]c2cc(Cl)ccc12 (stereo not given) | 6.25
Cc1cc(-c2cc(Cl)ccc2Cl)no1 | -2.71
CN(C(=O)NCCc1ccccc1)C1CCN(CCCCCNC(=O)/C=C/c2ccc(Cl)c(Cl)c2)CC1 | 14.9
CCCCn1c(Sc2ccc(C#N)c([N+](=O)[O-])c2)nnc1-c1cccc(Cl)c1 | 4.8

SMILES | inhibition [%]
Cc1cc(N[C@@H](Cc2ccccc2)C(=O)NCCOc2ccccc2)nc(NCC2CCCCC2)n1 | 6
N#Cc1ccc(/C=C/C(=O)NCCCCCN2CCCN(C(=O)Nc3ccc(Cl)c(C(F)(F)F)c3)CC2)cc1 | 1.18
CN(c1ccccc1C(=O)Nc1ccccc1Oc1ccccc1)S(=O)(=O)c1ccccc1 | 0.02
O=C(/C=C/c1ccc(Cl)c(Cl)c1)NCCCCCN1CCCN(C(=O)Nc2ccc(OC(F)F)cc2)CC1 | 3.05
Cc1cc(N[C@@H](Cc2ccccc2)C(=O)NC2CCCC2)nc(NCCOc2ccccc2)n1 | 1.41
CO/C(=C/C=C/c1cc2cc(Cl)c(Cl)cc2[nH]1)C(=O)NC1CC(C)(C)N(C)C(C)(C)C1 | 2.45
Cc1cc(O)c(-c2ccc(Oc3ccc(F)cc3)cc2)c(C)n1 | 0.78
COc1cc(C(=O)N2CCOC(CCN3CCc4c(c5ccccc5n4C)C3)(c3ccc(Cl)c(Cl)c3)C2)cc(OC)c1OC (stereo not given) | -0.35
COc1cc(NC(=O)c2sc(-c3ccc(Cl)cc3)cc2NC(=O)N2CCCC2)ccc1OCCN1CCCC1 | 2.35
COc1cc(CCNCC(O)c2ccc([N+](=O)[O-])c(OCc3ccccc3)c2)cc(OC)c1OC (stereo not given) | -0.46
Cc1ccc2nc(-c3ccc(C(=O)NC4CCN(Cc5ccccc5)CC4)s3)[nH]c2c1 | -1.39
CC(C)(C)c1ccc(CNC(=O)c2cc(CNC3CCNCC3)ccc2O)cc1 | 1.45
O=[N+]([O-])c1ccc(-c2nc3cc(C4=NC5CCCCC5N4)ccc3[nH]2)cc1 (stereo not given) | -0.03
O=C(/C=C/c1ccc(Cl)c(Cl)c1)NC1CCC(CN2CCC(c3nc4cccnc4[nH]3)CC2)CC1 (stereo not given) | 1.77
CC(=O)Nc1cccc(CNCc2ccc(-c3cnc(N4CCCC(C)(C)C4)nc3)cc2)c1 | -2.79
Cc1ccc2c(=NN=Cc3cccc(F)c3)cc(C)[nH]c2c1 | 7.16
Cn1nccc1C(=O)NCCNCc1ccc(-c2ccc(-c3nc4cc(F)ccc4[nH]3)cc2)cc1 | 1.91
COc1ccccc1-c1cc(C(=O)N2CCN(S(=O)(=O)c3ccc(C)cc3)CC2)[nH]n1 | 6.02
OCCNc1nc(Nc2ccccc2)nc2ccccc12 | 8.68
CCCCCCN1CCCN(Cc2ccc(C(=O)Nc3ccc(Cl)cc3)cc2)CC1 | 12.3

These compounds were tested against Hexose transporter 1 (Plasmodium falciparum) (UniProt O97467) (assay: ST_JUDE_LEISH: Cytotoxicity at 2uM final concentration against transgenic Leishmania Mexicana promastigotes LmPfHT that are glucose transport deficient and complemented with the Plasmodium falciparum hexose transporter. Activity is measured by DNA content using SYBR green in vitro).
Type: functional

SMILES | inhibition [%]
O=[N+]([O-])c1cccc(NC(=S)N2CCCN(Cc3ccc(C(F)(F)F)cc3)CC2)c1 | 4.79
CCCN(CCC)CCCOc1ccc(C(=O)c2c(-c3ccc(OCCCN(CCC)CCC)cc3)oc3ccc(Cl)cc23)cc1 | 49.3
CN1CCC(Oc2cc(NC(=O)Nc3ccc(-c4ccncc4)c(Cl)c3)ccc2Cl)CC1 | 13.7
O=C(Nc1cccc(-c2ccc(-c3nc4cc(C(F)(F)F)ccc4[nH]3)cc2)c1)c1c[nH]cn1 | 5.19
CN1CCN(c2ccnc3cc4c(cc23)N(Cc2ccccc2)CC4)CC1 | -0.13
COc1cc(NC(=O)N2CCOC(CCN3CCC4(CCc5ccccc54)CC3)(c3ccc(Cl)c(Cl)c3)C2)cc(OC)c1OC (stereo not given) | 15.1
NC1CCCN(Cc2cccc(-c3ccc(-c4nc5ccccc5[nH]4)s3)c2)C1 (stereo not given) | 0.63
CN(C)Cc1cccc(-c2cc3c(-c4cnn(C)c4)c(Cl)cnc3[nH]2)c1 | 95
Oc1ccc(CNCC2CCN(CC3CCCCC3)CC2)cc1 | 0.53
COc1cc(-c2nc3c4ccccc4c4ccccc4c3[nH]2)cc(OC)c1OC | 1.28
CN(C)CCC1CCCc2ccc(NC(=O)Nc3cccc(Cl)c3Cl)cc21 (stereo not given) | 2.38
O=C(Nc1ccc(N2CCCN(Cc3cccc(F)c3)CC2)cc1)c1ccc(F)cc1 | 5.55
Cc1cc(=O)[nH]c2cc(Nc3ccnc(Nc4cccc(C(N)=O)c4)n3)ccc12 | 3.83
COc1ccc2c(N/N=C/c3ccccc3[N+](=O)[O-])cc(C)nc2c1 | 2.75
CN1CCN(CCCN(Cc2cccc(-c3ccc(CNCCc4ccccc4)cc3)c2)C(=O)Nc2ccccc2)CC1 | 7.14
Cc1ccc(-c2nn3c(O)c4c(nc3c2C)CCCC4)cc1 | 1.68
CCCN1CCC2(CC1)NC(C(=O)NCCC(C)C)Cc1c2[nH]c2cc(Cl)ccc12 (stereo not given) | 6.94
Cc1cc(-c2cc(Cl)ccc2Cl)no1 | 0.03
CN(C(=O)NCCc1ccccc1)C1CCN(CCCCCNC(=O)/C=C/c2ccc(Cl)c(Cl)c2)CC1 | 12
CCCCn1c(Sc2ccc(C#N)c([N+](=O)[O-])c2)nnc1-c1cccc(Cl)c1 | 6.03

SMILES | inhibition [%]
Cc1cc(N[C@@H](Cc2ccccc2)C(=O)NCCOc2ccccc2)nc(NCC2CCCCC2)n1 | 6.54
N#Cc1ccc(/C=C/C(=O)NCCCCCN2CCCN(C(=O)Nc3ccc(Cl)c(C(F)(F)F)c3)CC2)cc1 | 1.14
CN(c1ccccc1C(=O)Nc1ccccc1Oc1ccccc1)S(=O)(=O)c1ccccc1 | 0.41
O=C(/C=C/c1ccc(Cl)c(Cl)c1)NCCCCCN1CCCN(C(=O)Nc2ccc(OC(F)F)cc2)CC1 | 1.15
Cc1cc(N[C@@H](Cc2ccccc2)C(=O)NC2CCCC2)nc(NCCOc2ccccc2)n1 | -1.48
CO/C(=C/C=C/c1cc2cc(Cl)c(Cl)cc2[nH]1)C(=O)NC1CC(C)(C)N(C)C(C)(C)C1 | 0.74
Cc1cc(O)c(-c2ccc(Oc3ccc(F)cc3)cc2)c(C)n1 | -0.19
COc1cc(C(=O)N2CCOC(CCN3CCc4c(c5ccccc5n4C)C3)(c3ccc(Cl)c(Cl)c3)C2)cc(OC)c1OC (stereo not given) | 0
COc1cc(NC(=O)c2sc(-c3ccc(Cl)cc3)cc2NC(=O)N2CCCC2)ccc1OCCN1CCCC1 | 3.29
COc1cc(CCNCC(O)c2ccc([N+](=O)[O-])c(OCc3ccccc3)c2)cc(OC)c1OC (stereo not given) | 1.28
Cc1ccc2nc(-c3ccc(C(=O)NC4CCN(Cc5ccccc5)CC4)s3)[nH]c2c1 | 1.8
CC(C)(C)c1ccc(CNC(=O)c2cc(CNC3CCNCC3)ccc2O)cc1 | 1.01
O=[N+]([O-])c1ccc(-c2nc3cc(C4=NC5CCCCC5N4)ccc3[nH]2)cc1 (stereo not given) | -0.65
O=C(/C=C/c1ccc(Cl)c(Cl)c1)NC1CCC(CN2CCC(c3nc4cccnc4[nH]3)CC2)CC1 (stereo not given) | 2.5
CC(=O)Nc1cccc(CNCc2ccc(-c3cnc(N4CCCC(C)(C)C4)nc3)cc2)c1 | 3.36
Cc1ccc2c(=NN=Cc3cccc(F)c3)cc(C)[nH]c2c1 | 7.52
Cn1nccc1C(=O)NCCNCc1ccc(-c2ccc(-c3nc4cc(F)ccc4[nH]3)cc2)cc1 | 4.48
COc1ccccc1-c1cc(C(=O)N2CCN(S(=O)(=O)c3ccc(C)cc3)CC2)[nH]n1 | 3.73
OCCNc1nc(Nc2ccccc2)nc2ccccc12 | 7.01
CCCCCCN1CCCN(Cc2ccc(C(=O)Nc3ccc(Cl)cc3)cc2)CC1 | 13.8
